Source: PubChem BioAssay
A selection: hits, their analogues and other compounds. The true share with any hit is near 2.4%.
D2 ag-1 – Beta-Arrestin HTS for Positive Allosteric Modulators of the Human D2 Dopamine Receptor: Agonists; 360,000 tested, 0.084% active; DiscoveRx PathHunter D2 beta-arrestin, luminescence, 90 min; 100% = 57 uM dopamine signal; activation, % (no concentration beside the values); in the data active = activation above about 40%; inconclusive = between about 15% and that limit
Target sequence (P14416 whole entry, looked up): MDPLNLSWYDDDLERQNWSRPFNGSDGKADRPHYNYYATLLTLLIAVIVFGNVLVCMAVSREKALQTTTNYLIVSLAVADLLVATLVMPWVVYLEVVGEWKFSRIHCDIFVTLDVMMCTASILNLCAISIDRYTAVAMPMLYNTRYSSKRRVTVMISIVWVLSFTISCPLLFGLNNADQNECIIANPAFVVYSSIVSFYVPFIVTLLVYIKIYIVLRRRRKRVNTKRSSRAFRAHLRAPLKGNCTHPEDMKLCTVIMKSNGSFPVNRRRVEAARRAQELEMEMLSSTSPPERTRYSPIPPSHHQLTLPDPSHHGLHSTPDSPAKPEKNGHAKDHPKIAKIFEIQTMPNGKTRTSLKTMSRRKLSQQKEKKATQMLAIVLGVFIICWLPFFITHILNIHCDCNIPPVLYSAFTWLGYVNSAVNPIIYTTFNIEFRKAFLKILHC
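Agonist mode: compounds alone added to overnight-plated D2 PathHunter cells for 90 min at 37 C, with 57 uM final dopamine (EC100) defining full response. Beta-arrestin recruitment detected by chemiluminescent reagent, read after 1 h at ambient temperature.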
D2 PAM-1 – HTS Assay for Positive Allosteric Modulators of the Human D2 Dopamine Receptor: Primary Screen for Potentiators | D(2) dopamine receptor (Homo sapiens), P14416 | 340,000 tested, 0.34% active | potentiation, % at 10 µM | AID 485347, 2010 | HEK293 T-REx D2, calcium flux, EC20 dopamine potentiation;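 active = potentiation over 3 SD above the plate norm, cut at about 30% in these data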; note: 0% is about no effect
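Cells plated with tetracycline inducer and held overnight at 30 C; calcium dye loaded 30–90 min at room temperature; baseline taken, compound added and read 180 s; EC20 dopamine then added and read 180 s.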
D2 PAM-2 – Beta-Arrestin HTS for Positive Allosteric Modulators of the Human D2 Dopamine Receptor: Potentiators; D(2) dopamine receptor (Homo sapiens), P14416; DiscoveRx D2 beta-arrestin cells, luminescence, 90 min; 100% = 57 uM dopamine signal; potentiation, % (test concentration not listed); 360,000 tested, 0.23% active; in the data active = potentiation above about 50%; inconclusive = mostly about 30% to 49%
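PathHunter beta-arrestin assay in DiscoveRx D2 cells. Compounds were added with an EC20 of dopamine (50 nM final) for 90 min at 37 deg C. Luminescence was read 1 h after detection reagent, with 57 uM dopamine as the EC100 control.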
D2 ag-2 – HTS Assay for Allosteric Agonists of the Human D2 Dopamine Receptor: Primary Screen for Agonists. HEK293 T-REx D2 cells, calcium flux agonist mode. activation, % at 2 µM. 340,000 tested, 0.53% active. AID 485358, 2010;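 active = activation over 3 SD above normal in the single-dose calcium agonist read, cut at about 30% in these data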; note: 0% is about no effect
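HEK293 Trex D2 cells, tetracycline-induced, o/n 30 C 5% CO2; no-wash Ca dye, RT 30–90 min; 10-cycle baseline, 23 nl cpd added, kinetic Ca read 180 s; agonist hits = positive Ca response.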
D2 antagonist – HTS Assay for Allosteric Antagonists of the Human D2 Dopamine Receptor: Primary Screen for Antagonists | AID 485344, 2010 | HEK293 TREx D2 cells, calcium flux, dopamine EC80 | D(2) dopamine receptor (Homo sapiens), P14416 | 340,000 tested, 2% active | inhibition, % at 10 µM; in the data active = inhibition above about 30%; inactive = below that, where a call was filed; note: 0% is about no effect
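Overnight-induced (tetracycline, 30 C) HEK293 T-REx cells carrying force-coupled D2 receive a no-wash calcium dye, then compound, then EC80 dopamine at 180 s; signals are read kinetically throughout.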
D3 arrestin ag – qHTS of D3 Dopamine Receptor Agonist: D3 Dopamine Receptor B-arrestin Agonist Confirmatory Assay; shares compounds with D2 ag-2; DiscoveRx D3 beta-arrestin cells, luminescence, 90 min; Potency, µM (series often up to 76.9 µM), for the others: at the highest dose activation, actives largely listed as activators; 2,300 tested, 4% active;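 note: potency is the fitted concentration of half-maximal effect; 100% = dopamine control response; nearly all actives have a fitted effect of over 70% in size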
D2 ag-3 – qHTS of D3 Dopamine Receptor Agonist: D2 Dopamine Receptor B-arrestin Agonist Counterscreen; Potency, µM (titrated, usually from 76.9 µM), for the others: at the top dose activation, most hits filed as activators; AID 720507, 2013; 2,300 tested, 5.9% active; shares compounds with D2 ag-2; DiscoveRx PathHunter D2 beta-arrestin, luminescence, 90 min; response scale: percent relative to full dopamine signal; note: potency is the fitted concentration of half-maximal effect; % of control where 0% means no effect; nearly all actives have a fitted effect of over 70% in size
Starred values were filed as active, the others as inactive; ? = inconclusive; . = no result given. Unless noted, calls come from the whole dose curve; as a rule, active = well fitted activation curve with a large enough effect; inconclusive = small, poorly fitted or top-dose-only effect; inactive = flat fitted curve, though single readings scatter.

SMILES | D2 ag-1 | D2 PAM-1 | D2 PAM-2 | D2 ag-2 | D2 antagonist | D3 arrestin ag | D2 ag-3
O=C(CN1CCN(c2ccccn2)CC1)N1CC(O)CO1 (stereo unspecified) | 7.2 | -13.0 | 0.2 | 29.1 | 12.0 | 21.2% | 6.0%
O=C(CC1NCCc2ccccc21)Nc1ccc(Oc2ccccc2)cc1 (stereo unspecified) | 9.5 | -37.4 | 9.8 | 67.9* | 60.3* | -9.2% | 0.0%
O=C(NCCCN1CCN(c2cccc(Cl)c2)CC1)c1nc(-c2ccncc2)no1 | 9.4 | -36.4 | -15.2 | 69.1* | 82.5* | 3.9% | 21.4%
N#Cc1c(-c2ccco2)nc(SCc2ccc(F)cc2)[nH]c1=O | -1.9 | -9.4 | -10.7 | -2.0 | -2.6 | . | .
COc1ccc(-n2c(/C=C/c3cccc4ccccc34)nc3ccccc3c2=O)cc1Cl | . | -13.5 | . | 0.0 | . | . | .
CCN1CCN(c2ncnc3scc(-c4ccc(OC)cc4)c23)CC1 | 78.1* | -1.1 | 5.4 | 40.6* | -12.8 | -0.1% | 39.8µM*
Cc1ccc(CC(=O)O/N=C(\N)Cc2ccc([N+](=O)[O-])cc2)cc1 | 6.7 | -5.9 | 11.8 | -1.1 | -16.0 | . | .
COc1ccc(CCNC(=O)c2ccc3c(c2)CCN3S(=O)(=O)c2ccc(C)cc2)cc1 | . | -4.6 | . | . | . | . | .
COC(=O)Nc1ncc(CN2CCC(c3ccccc3)CC2)s1 | 13.2 | -27.7 | -24.7 | 84.8* | 98.1* | 8.3% | 22.1%
COc1cccc(-c2c(C(=O)N/N=C/c3cccs3)nnn2-c2nonc2N)c1 | -7.4 | 23.4 | -4.5 | 3.5 | 21.4 | -12.7% | -4.8%
Cc1ccc2c(=O)c(C(=O)c3ccccc3)cn(CC(=O)NCc3ccccc3)c2n1 | . | -6.8 | . | 0.1 | . | . | .
CCN(CC(=O)Nc1ccc(OC)cc1)C(=O)Cc1ccc(OC)c(S(=O)(=O)N2CCOCC2)c1 | -0.8 | -8.4 | -6.5 | -0.8 | 15.3 | -7.2% | -0.6%
COc1ccccc1NC(=O)c1ccc(NC(=O)CN2CCN(C(=O)c3ccco3)CC2)cc1 | 10.8 | -7.5 | 19.5 | 51.3* | 40.9* | ? | 19.9%
Cc1cccc(C(=O)NNC(=O)c2ccc(NS(=O)(=O)c3cccs3)cc2)c1C | 2.2 | 16.3 | -2.2 | 0.2 | 17.9 | 0.3% | -5.0%
COc1ccc(C)cc1NC(=O)NC(C)c1ccc2c(c1)OCO2 (stereo unspecified) | -2.9 | -22.3 | -29.8 | 65.0* | 7.7 | -5.5% | -5.6%
COc1ccc(OCC(O)CN2CCN(c3ncccn3)CC2)cc1 (stereo unspecified) | ? | -19.6 | -19.0 | 70.5* | 62.2* | ? | ?
COc1ccccc1CNC(=O)c1c(O)nc2c(C)cccn2c1=O | . | 10.4 | . | -0.6 | . | . | .
Cc1ccc(-c2c(C(=O)Nc3ccc(F)c(F)c3)oc(=O)c3ccccc23)cc1 | . | 2.5 | . | 1.5 | . | . | .
Cc1cc(C(F)F)n2nc(C(=O)Nc3cc(C)on3)nc2n1 | 0.1 | 3.8 | -14.4 | 0.3 | -18.3 | -9.3% | -3.8%
O=C(c1ccco1)N1CCN(Cc2ccc(F)cc2Cl)CC1 | ? | -26.0 | 22.9 | 79.0* | 58.0* | 29.3% | ?
Cc1ccc(C(=O)N2CCN(Cc3ccccc3)CC2)o1 | 10.0 | -17.7 | -45.2 | 50.2* | -13.6 | -0.5% | 2.9%
COc1cc(OC)c(OC)cc1CCC(C)NCCC(c1ccccc1)c1ccccc1 (stereo unspecified) | 13.6 | -17.6 | -39.2 | 50.0* | 49.2* | 2.6% | ?
